Screening results (PubChem)
In the library only some 12% were active in any assay of this set; here they are far more common.
Pf growth 96h – P. falciparum growth inhibition at 96 hours; AID 504834; 6.9% of 320,000 active; Potency, µM (titrated, usually from 28.7 µM), without a hit: at the top dose activity change, negative = inhibition, actives largely listed as inhibitors; P. falciparum luciferase reporter growth, 96 h; note: % is set by controls: 0 for no effect and ±100 for the full control effect
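Infected RBCs, 2% Hct / 0.05% parasitemia final; luciferase-reporter P. falciparum; cpd 96 h, 37 C, 5% CO2; luciferase detection reagent; luminescence.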
Sm TGR inh – inhibitors of Schistosoma mansoni thioredoxin glutathione reductase | purified TGR, DTNB reduction, TNB absorbance 405 nm | Potency, µM (doses to about 114 µM), for the others: at the top dose activity change, negative = inhibition, actives largely listed as inhibitors | 3% of 360,000 active | Q962Y6; note: % is set by controls: 0 for no effect and ±100 for the full control effect; nearly all actives have a fitted effect of over 60% in size
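Kinetic colorimetric format: TGR-catalysed, NADPH-driven DTNB reduction monitored via TNB absorbance. Enzyme dispensed at 20 nM; compound exposure 15 min at room temperature before reaction start.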
SARS PLP yeast – inhibitors of SARS-CoV papain-like protease in yeast | S. cerevisiae expressing SARS-CoV PLpro, growth rescue | Potency, µM (doses to about 32.9 µM), inactives show at the highest dose activity, positive = growth rescue, most hits filed as activators | 0.19% of 330,000 active; calls by dose curve; note: 0% is about no effect; nearly all actives have a fitted effect of over 55% in size
Pf growth 48h – inhibits P. falciparum growth in the first generation, 48 h | P. falciparum luciferase growth in erythrocytes, 48 h | 5.9% of 310,000 active | Potency, µM (highest dose often 28.7 µM), for the others: at the highest dose activity change, negative = inhibition, most hits filed as inhibitors; note: % is set by controls: 0 for no effect and ±100 for the full control effect
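In quantitative HTS format, infected erythrocytes bearing luciferase-reporter parasites were treated for a single generation at 37 C. Luminescence after adding detection reagent served as the growth measure.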
Starred values were filed as active, the others as inactive; ? = inconclusive; . = not tested or not shown. Unless noted, calls come from the whole dose curve; as a rule, active = well fitted curve in the direction sought with a large enough effect; inconclusive = small, poorly fitted or top-dose-only effect, or another doubt; inactive = no such curve, though single readings can be large; an effect the other way counts as inactive or inconclusive. Potency is the fitted concentration of half-maximal effect.

SMILES	Pf growth 96h	Sm TGR inh	SARS PLP yeast	Pf growth 48h
Cc1ccc(CN2C(=O)C(Cc3ccccc3)Nc3ncnc(N4CCN(c5ccccc5)CC4)c32)cc1 (stereo not drawn)	4.65µM*	?	-24.7%	1.85µM*
COc1ccc(CN(C(=O)/C=C/c2ccco2)C2CCS(=O)(=O)C2)cc1OC (stereo not drawn)	36.8%	3.55µM*	-10.9%	11.6%
CCOc1ccccc1N1Cc2ccccc2C1	.	12.6µM*	-0.1%	7.38µM*
O=C(Nc1ccnn1C1CCN(Cc2ccc(O)c(Cl)c2)CC1)C1CCCC1	?	-4.5%	2.0%	2.08µM*
CCOC(=O)N1CCN(C(=O)C2CCN(S(=O)(=O)c3cc(Cl)ccc3Cl)CC2)CC1	28.7%	5.2%	-5.8%	7.38µM*
CCOc1cccc(C(=O)NC(=S)Nc2ccc3c(c2)OCCO3)c1	13.0%	?	13.3%	81.0%
O=C1NCCN(Cc2ccc(Cl)c(F)c2)C1CC(=O)N1CCc2ccccc2C1 (stereo not drawn)	1.8%	20µM*	-2.3%	24.0%
Cc1cc2cc(CNC(=O)c3ccc(Br)o3)ccc2[nH]1	?	39.8µM*	1.6%	?
O=C1/C(=C/c2ccco2)Cc2ccccc21	?	-29.5%	-35.4%	44.2%
COc1ccccc1C(=O)NCCC(=O)Nc1ncccc1O	0.0%	-10.5%	-11.6%	30.0%
Cc1cc(C)cc(NC(=O)Nc2c[nH]c(=O)[nH]c2=O)c1	.	0.8%	.	.
CCOC(=O)C1(Cc2cccc(OC)c2)CCN(Cc2cccc(OC)c2O)CC1	13.1µM*	0.0%	0.3%	?
Cc1ccc2c(c1)c(C)cc[n+]2Cc1ccccc1	0.185µM*	1.6%	23.0%	0.37µM*
Cc1onc(-c2ccccc2Cl)c1C(=O)NCc1ccccn1	.	-1.8%	0.6%	-6.5%
CC(C)(C)OC(=O)N1CCC(NC(=O)c2nc[nH]c2C(=O)N2CCN(c3ccccc3)CC2)CC1	.	.	1.2%	.
COc1cccc(-c2nc(CS(=O)(=O)CC(=O)N3CCN(c4ccccc4)CC3)c(C)o2)c1	.	3.2%	.	.
CC1(OC(=O)CCc2ccccc2)C(=O)C=C2C=C(c3ccc(C#N)cc3)N(Cc3ccco3)C=C2C1=O (stereo not drawn)	?	35.5µM*	1.1%	?
O=C(O)c1ccc2c(=O)[nH]c(CN3CCOCC3)nc2c1	.	0.1%	6.6%	3.5%
CCC1CCCCN1CCCNC(=O)CN1C(=O)CSc2ccc(S(=O)(=O)N3CCC(C)CC3)cc21 (stereo not drawn)	24.6%	8.5%	17.4%	0.0%
CC(C)=CCN1CCN(Cc2cccc3nonc23)CC1CCO (stereo not drawn)	2.08µM*	-0.8%	0.7%	3.8%
COc1ccc(NC(=O)c2c(NCc3cccs3)sc3c2CCCC3)cc1	.	31.6µM*	.	.
COC(=O)/C(=C/c1c[nH]c2ccccc12)[N+](=O)[O-]	?	44.7µM*	-1.0%	?
C#CCOCCOCCOCCNc1nc(N2CCN(C(=O)[C@H]([C@@H](C)O)n3cc(CCCCN)nn3)CC2)nc(N2CCN(C(=O)[C@H](CCCCN)n3cc(CCC(=O)O)nn3)CC2)n1	84.6%	?	1.8%	-11.6%
Cc1ccc(SCC(=O)OCC(=O)NC(C)c2ccc(F)cc2)cc1 (stereo not drawn)	0.9%	-1.5%	-0.4%	16.3%
O=C(c1ccco1)N1CCN(Cc2cc(=O)c(OCc3ccc([N+](=O)[O-])cc3)co2)CC1	?	-4.3%	-1.4%	?
COc1ccc(C(CNC(=O)c2c(C)nn(Cc3ccc(C)cc3)c2Cl)N2CCOCC2)cc1 (stereo not drawn)	?	3.9%	-10.5%	10.4µM*
CCOc1ccccc1-c1cc(-c2n[nH]c(=S)n2CC)c2ccccc2n1	1.65µM*	3.6%	24.3%	1.85µM*
O=C1CSC(=S)N1/N=C/c1cccc(C(F)(F)F)c1	-24.1%	-17.2%	2.9%	?
Cc1ccc(C(=O)NCC(c2ccco2)N2CCc3ccccc32)cc1C (stereo not drawn)	?	-30.2%	-14.0%	9.28µM*
COc1nc(-c2ccccc2)ncc1S(=O)(=O)c1ccccc1	?	.	-1.5%	?
